Over roughly 5,800 sequences, “enrichment r” has its median near 0.68; the highest 2% begin near 11. Not all results are given here.
T1: UNK ZnF1-6 (called full-length) (human, UniProt Q9C0B0 30-357)
T1 sequence: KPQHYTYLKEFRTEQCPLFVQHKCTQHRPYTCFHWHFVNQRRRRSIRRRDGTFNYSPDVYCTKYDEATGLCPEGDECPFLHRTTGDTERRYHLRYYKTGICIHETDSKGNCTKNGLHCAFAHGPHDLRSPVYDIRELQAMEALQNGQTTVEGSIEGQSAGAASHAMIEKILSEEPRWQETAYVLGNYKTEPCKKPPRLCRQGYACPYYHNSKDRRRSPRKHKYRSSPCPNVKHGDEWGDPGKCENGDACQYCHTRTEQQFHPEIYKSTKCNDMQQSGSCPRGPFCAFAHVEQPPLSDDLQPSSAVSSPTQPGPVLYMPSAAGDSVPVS

B1: chr5:173316791:173316892:-|3pUTR|ENSG00000113739|msi1|FALSE|unique (ssRNA)
RNA: GGGAGUUCUACAGUCCGACGAUCGGAAACCUUAUACCCAGAGGAAAAUACACACCUGGGGAGUACAUUUGACAAAUUUCCCUUAGGAUUUCGUUAUCUCACCUUGACCCUCAGCCAAGAUUGGUAAAGCUGCGUCCUGGCGAUCAACAGAGGAUUGAGCAUCA
B2: ENSG00000064393:stop:overlap|stop_codon|ENSG00000064393|stop_codon|NA|stop_codon (ssRNA)
RNA: GGGAGUUCUACAGUCCGACGAUCUCUCCCUGGAGAGUGGUUUUCCUGCUUUUCUGCUGCUAGAAAUGUUGCUGUAUGGGAGCUAGUACAAUAGAAAGUGCCCAGUGACUGCAGGCGACCCUUACCGAGGAUUUUAUUCAAGUACAACAGAGGAUUGAGCAUCA
B3: ENSG00000198589:be:win_4201|CDS|ENSG00000198589|bound_else_gene|NA|bound_elsewhere_windowed (ssRNA)
RNA: GGGAGUUCUACAGUCCGACGAUCGAAGCCUCUGUGACAUUUUUGCAGAGGCUAAUUAGCCUUGUGGAUGUGCUUAUAUUUGCAAGUUCUCUUGGCUUUACUGAAAUUGAAGCUGAAAAAAGUAUGUCAUCUGGAGGAAUUUUGCAACAGAGGAUUGAGCAUCA
B4: chr9:37126384:37126485:+|CDS|ENSG00000147905|unk|total|mutant (ssRNA)
RNA: GGGAGUUCUACAGUCCGACGAUCUAUCGAGAUGAGUCAUCCCGUGAACUGAGUGUUGACCGUGAGGUGGAAUUUCAACUCUACCGCCAAAUUCAUUAUGCCCAAGAUCUUGAUGAUGUCAUCAGGGAGGAAGAGCAUGAAGAACAACAGAGGAUUGAGCAUCA
B5: chr15:52550718:52550819:-|3pUTR|ENSG00000128989|msi1|total|mutant (ssRNA)
RNA: GGGAGUUCUACAGUCCGACGAUCUUUAUAUAAACUUUUUAAAUGCCGAAACUUUUUACUUCCACACUCAGUUUUGGAGACCCCCGAAUAAAAGGCUUCAAUACUCUGCAUUCCAUGCCCUCUGCCACCUGCUUUUUUUUCCCCCAACAGAGGAUUGAGCAUCA
B6: ENSG00000066084:stop:overlap|stop_codon|ENSG00000066084|stop_codon|NA|stop_codon (ssRNA)
RNA: GGGAGUUCUACAGUCCGACGAUCACUGGCAGCCACACAUCUCACCUGCUGGGACAGAACCGGCAUACAUUGAGGGGAAACAAUAGUAAAUGUCUUAGACUUUAAGAAGGAUGCUGGGCUGUGGCACGGCAUGUUUGCGAAUGUCAACAGAGGAUUGAGCAUCA
B7: chrX:150470157:150470258:+|CDS|ENSG00000013619|unk|FALSE|unique (ssRNA)
RNA: GGGAGUUCUACAGUCCGACGAUCUCCAAAUGAGCUAGAUCUUGAGAAGAUACUGGGGACGAAGCCAGAAGAGCCACUGGUUUUAGAUCAUCCCCAGGCAACCCUAAGCACAACUCCCAAGCCUUCGGUUCAGAUGUCACACUUCAACAGAGGAUUGAGCAUCA
B8: chr8:102207567:102207681:-|3pUTR|ENSG00000048392|unk|total|mutant (ssRNA)
RNA: GGGAGUUCUACAGUCCGACGAUCUAUUAAUUGCAAUGAUGUUGUAAUAAAAUACUCUCAUUUCCUUAAAAUAAUUGUGAUUCCCGGUCCCCGGAUCCCGAAUCCGAUCUUUGUAUUUUUAAUGCUCCGGGGAAGAAUAUAAGUCAACAGAGGAUUGAGCAUCA
B9: ENSG00000142634:stop:overlap|stop_codon|ENSG00000142634|stop_codon|NA|stop_codon (ssRNA)
RNA: GGGAGUUCUACAGUCCGACGAUCAGGCGGAGGAGAUGAAGCAGCGGAAAGCGGCCUUCAAGGAGCUGCAGUCCACCUUUAAGUAGCGGGGGCUGCAGCCGACCGCCCUGCUCCGGCCCCAGUGUGGUGGGCGAGGGUGGCGCACAACAGAGGAUUGAGCAUCA
B10: ENSG00000100154:stop:overlap|stop_codon|ENSG00000100154|stop_codon|NA|stop_codon (ssRNA)
RNA: GGGAGUUCUACAGUCCGACGAUCAGCCAGUGAAGGCAGGUGACACUUACCUCCACCAGGUGAUGCAGGCUGUGGUGAUAAACUAGAGUGUGAAGAGCUCAGAGUGCAGCCUCUGGCCUUGCCACUCACAAGCUGUAGGACACUCAACAGAGGAUUGAGCAUCA
B11: chr18:33333173:33333394:-|CDS|ENSG00000166960|control|control|control (ssRNA)
RNA: GGGAGUUCUACAGUCCGACGAUCACAUUUUGAAAAACAAAAGACAGAGUUAGAAGAAGCAAAUGCAAAGAUUCAAGCAGACAUAGACUACAUGAAUGAACAUGGCCCUCUACUGGACUCUAAGCAGAAUCAGGAACUUCAAGACAACAGAGGAUUGAGCAUCA
B12: chr3:142163631:142163732:-|3pUTR|ENSG00000175066|unk|total|mutant (ssRNA)
RNA: GGGAGUUCUACAGUCCGACGAUCCCCAAAGUGCUGGGAUUGCAGCCGUGAACCACUGCACCCAGCCAAUGGGUGUAAUUUCACCGGAAAUAAUUCUUUUUGUCAGAAUGUACUGAAUUGUAAUAUUAAUACCUGAAAAUUUGUCAACAGAGGAUUGAGCAUCA
B13: ENSG00000101596:stop:overlap|stop_codon|ENSG00000101596|stop_codon|NA|stop_codon (ssRNA)
RNA: GGGAGUUCUACAGUCCGACGAUCUUAGUUGUAAUAAAAUAAAAGAUAAUGACAAAGAAGAUGGCUGCUUCUAUUUCAGGUUAUAGUUGAAGUCCUGCCUAAUCAACCUGUGAAGUUAGUACCUAAAAUUAAACCACCUACACCCAACAGAGGAUUGAGCAUCA
B14: chr20:18487131:18487232:-|3pUTR|ENSG00000089050|msi1|FALSE|unique (ssRNA)
RNA: GGGAGUUCUACAGUCCGACGAUCAAAUAUAGUAACCAGUAACCACAGCUAGCUGUAAAAUUGAAAAUUCAGUUCAGUCAAACUAGCCAUAUUUCAAGUGCUCAACAGCCACUGGUGGCUAUUGGUUACCUUACUGACCAGCCACAACAGAGGAUUGAGCAUCA

Target: T1, UNK ZnF1-6 (called full-length)
Assay: nsRBNS (natural sequence RNA bind-n-seq); RBNS binding buffer (assumed for nsRBNS): 25 mM Tris pH 7.5, 150 mM KCl, 3 mM MgCl2, 0.01% Triton X-100, 500 ug/ml BSA, 20 U/ml SUPERase-In, 4 C; UNK is unkempt and MSI1 is Musashi-1; names of the RNAs are library labels; protein concentration not given here; high values mean tight binding

Binder | binding signal
B1 | 0.601 enrichment R
B2 | 0.569 enrichment R
B3 | 0.355 enrichment R
B4 | 0.413 enrichment R
B5 | 1.03 enrichment R
B6 | 1.59 enrichment R
B7 | 0.539 enrichment R
B8 | 0.334 enrichment R
B9 | 1.43 enrichment R
B10 | 0.552 enrichment R
B11 | 0.467 enrichment R
B12 | 0.381 enrichment R
B13 | 1.46 enrichment R
B14 | 0.375 enrichment R
